# Measured values taken from PubChem BioAssay (Tox21).
# Unmarked numbers belong to inactive results. Records with an inconclusive call do not appear. A call without a number means that no potency is given here. Active and inactive are the calls of the source. Calls follow the shape of the full dose curve.
# Tests used:
# [1] = biological target: Acetylcholinesterase (Homo sapiens) (UniProt P22303); assay: Acetylcholinesterase (AChE) small molecule antagonists: colormetric cell-based qHTS assay (AID 1347395); also: nearly all actives have a fitted effect of over 30% in size; also: potency is read from the fitted curve at half-maximal effect
# Sequence of Acetylcholinesterase (Homo sapiens) (P22303 whole entry, looked up): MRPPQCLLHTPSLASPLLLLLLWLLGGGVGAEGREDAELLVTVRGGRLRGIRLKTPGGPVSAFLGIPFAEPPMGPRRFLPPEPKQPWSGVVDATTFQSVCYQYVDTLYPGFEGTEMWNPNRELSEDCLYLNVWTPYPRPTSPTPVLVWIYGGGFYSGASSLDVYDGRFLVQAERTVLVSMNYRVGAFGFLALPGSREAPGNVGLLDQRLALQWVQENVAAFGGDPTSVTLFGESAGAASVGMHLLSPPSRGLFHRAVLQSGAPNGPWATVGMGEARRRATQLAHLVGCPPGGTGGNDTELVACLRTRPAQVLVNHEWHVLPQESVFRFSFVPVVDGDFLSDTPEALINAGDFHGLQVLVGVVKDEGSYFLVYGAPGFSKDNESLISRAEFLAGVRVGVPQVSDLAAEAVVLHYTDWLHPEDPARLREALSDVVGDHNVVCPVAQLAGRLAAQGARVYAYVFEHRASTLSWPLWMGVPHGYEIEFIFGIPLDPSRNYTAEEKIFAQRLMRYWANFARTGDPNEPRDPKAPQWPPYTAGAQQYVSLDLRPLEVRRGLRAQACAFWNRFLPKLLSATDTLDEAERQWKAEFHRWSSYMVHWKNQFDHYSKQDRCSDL
# Method in brief: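 In this cell-based qHTS, attached SH-SY5Y cells were treated with test chemicals for 30 min, after which acetylthiocholine hydrolysis was followed by DTNB colour development over 90 min at 37 C.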
# [2] = biological target: Acetylcholinesterase (Homo sapiens) (UniProt P22303); assay: Acetylcholinesterase (AChE) small molecule antagonists: enzyme-based qHTS assay (AID 1347397); settings: Potency: AChE enzyme activity inhibition; outcome: AChE enzyme activity inhibition; also: nearly all actives have a fitted effect of over 55% in size; also: potency is read from the fitted curve at half-maximal effect
# Method in brief: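 Recombinant human AChE (50 mU/mL) preincubated with compound 30 min at room temperature; acetylthiocholine plus DTNB then added, and thiocholine formation read colorimetrically after 10 min at room temperature. DMSO served as vehicle control.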
# [3] = biological target: Acetylcholinesterase (Homo sapiens) (UniProt P22303); assay: Acetylcholinesterase (AChE) small molecule antagonists: enzyme-based qHTS assay with human liver microsomes (AID 1347399); settings: Potency: qHTS inhibition; outcome: qHTS inhibition; also: nearly all actives have a fitted effect of over 60% in size
# Method in brief: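 Recombinant human AChE (50 mU/mL in the enzyme mix) and human liver microsomes (0.25 mg/mL final) were preincubated with compound and NADPH (0.25 mg/mL final) for 30 min at 37 C. Acetylthiocholine/DTNB was then added; thiocholine was read colorimetrically after 10 min at room temperature.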
smiles,measurement,setting,value
CN(C[C@@H](CC[N+]12CCC(C3CCCCC3)(CC1)CC2)c1ccc(Cl)c(Cl)c1)C(=O)c1cc(C(F)(F)F)cc(C(F)(F)F)c1,outcome,[1],inactive
same,Potency,[2],7.96 µM (active)
same,outcome,[3],inactive
COc1cc2c(Nc3ccc(Br)cc3F)ncnc2cc1OCC1CCN(C)CC1,Potency,[1],inactive
same,Potency,[2],inactive
same,Potency,[3],inactive
CCOC(=O)c1ccccc1,Potency,[1],inactive
same,Potency,[2],inactive
same,Potency,[3],inactive
COc1ccccc1OCCNCC(O)COc1cccc2[nH]c3ccccc3c12 (centres undefined),Potency,[1],inactive
same,Potency,[2],inactive
same,Potency,[3],inactive
CO[Si](CCC1CCC2OC2C1)(OC)OC (centres undefined),Potency,[1],inactive
same,Potency,[2],inactive
same,Potency,[3],inactive
COc1ccc(C(=O)Nc2ccccc2)cc1[N+](=O)[O-],Potency,[1],35.9 µM (active)
same,Potency,[2],inactive
same,Potency,[3],inactive
CC(NC(CCc1ccccc1)C(=O)O)C(=O)N1C(=O)N(C)CC1C(=O)O (centres undefined),Potency,[1],inactive
same,Potency,[2],inactive
same,Potency,[3],inactive
Nc1cc(C(F)(F)F)ccc1S,Potency,[1],inactive
same,Potency,[2],inactive
same,Potency,[3],inactive
CN[C@H]1CC[C@@H](c2ccc(Cl)c(Cl)c2)c2ccccc21,Potency,[1],inactive
same,Potency,[2],inactive
same,Potency,[3],inactive
COc1ccc2cc(C=O)ccc2c1,Potency,[1],inactive
same,Potency,[2],inactive
same,Potency,[3],inactive
O=C1C=CC(=O)N1c1ccc(Cc2ccc(N3C(=O)C=CC3=O)cc2)cc1,Potency,[1],inactive
same,Potency,[2],inactive
same,Potency,[3],inactive
Oc1ccc(C2CNCCc3c2cc(O)c(O)c3Cl)cc1 (centres undefined),Potency,[1],inactive
same,Potency,[2],inactive
same,Potency,[3],inactive
O=S(=O)(O)c1ccc2c(N=Nc3ccc(S(=O)(=O)O)c4ccccc34)c(O)c(S(=O)(=O)O)cc2c1,"activity, negative = inhibition",[1],-0.661% [at 10.5 µM]
same,"activity change, negative = inhibition",[2],1.09% [at 10.5 µM]
same,"activity change, negative = inhibition",[3],1.78% [at 10.5 µM]
